Common to all, as to experiment: qHTS profiling for inhibitors of Plasmodium falciparum proliferation (AID 504749); also: nearly all actives have a fitted effect of over 60% in size
Details in all cases: P. falciparum in erythrocytes, SYBR Green DNA, 72 h; series mostly up to 28.7 µM
On the technique in general: Quantitative high-throughput screening tests each substance at several concentrations.

One test relates to AA1029. The gist of the method:
(§1)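 Quantitative HTS: compounds pinned into medium, infected erythrocytes added (0.3% parasitemia, 2.5% hematocrit), 72 h culture at 37 C under 5% CO2. Saponin/Triton lysis with SYBR Green I, overnight RT, then fluorescence read.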

The subject of a further test is AS120. The method, boiled down: as §1
For a further test, the system named is ATS189. The method, boiled down: as §1
Another test has as its system ATS95. The method, boiled down:
as §1

Another test concerns C2A. The gist of the method: as §1
For another test, the system named is CP185. The gist of the method: as §1
A further test deals with CP191. The gist of the method:
as §1

Another test relates to CP192. The method, boiled down: as §1
A further test relates to CP194. The method, boiled down:
as §1

Another test has as its system CP201. The gist of the method: as §1

Records with an inconclusive call do not appear. Calls of active or inactive are those of the source. Calls follow the shape of the dose curve; as a rule, active = well fitted inhibition curve with a large enough effect; inconclusive = small, poorly fitted or top-dose-only effect; inactive = flat fitted curve, though single readings scatter.

This note sets out measurements from PubChem BioAssay (NCATS).
Potency is read from the fitted curve at half-maximal effect.

`COc1cc2c3cc1Oc1cc(ccc1O)C[C@@H]1c4c(cc(OC)c(O)c4Oc4ccc(cc4)C[C@@H]3N(C)CC2)CC[N+]1(C)C`: the Potency entry in the test on AA1029, in the test with AS120, in the test with ATS189, in the test with ATS95, in the test with C2A and with CP185 was “inactive” in each case. Further, the Potency entry in the test with CP191, in the test on CP192, with CP194 and with CP201 was “inactive” each time.
As to `CN1CCN(c2cc3c(nn2)Oc2ccccc2N3C)CC1`, the Potency result in the test with AA1029, in the test with AS120, in the test with ATS189, in the test on ATS95, in the test on C2A and in the test on CP185 was “inactive” in each case. The Potency result in the test on CP191, in the test on CP192, in the test with CP194 and in the test with CP201 was “inactive” each time.
Consider `CC1(C)S[C@@H]2[C@H](NC(=O)[C@H](NC(=O)N3CCN(S(C)(=O)=O)C3=O)c3ccccc3)C(=O)N2[C@H]1C(=O)O`, for which the Potency entry in the test with AA1029, in the test with AS120, in the test with ATS189, in the test on ATS95, in the test with C2A and in the test with CP185 was “inactive” each time. The Potency entry in the test on CP191, with CP192, with CP194 and in the test with CP201 was “inactive” throughout.
For `C=CCN1C(=O)C(CC(C)C)NC1=S` (centres undefined), the Potency result in the test on AA1029, in the test with AS120, in the test with ATS189, with ATS95, with C2A and in the test on CP185 was “inactive” each time. Moreover, the Potency entry with CP191, with CP192, in the test with CP194 and in the test with CP201 was “inactive” each time.
Consider `Nc1cc(-c2ccncc2)c[nH]c1=O`, for which the Potency entry in the test with AA1029, in the test on AS120, in the test with ATS189, in the test with ATS95, with C2A and in the test on CP185 was “inactive” throughout. For the same compound, the Potency result with CP191, with CP192, in the test on CP194 and in the test with CP201 was “inactive” each time.
Regarding `Cc1ccc(O)c(-n2nc3ccccc3n2)c1`, the Potency entry with AA1029, in the test with AS120, with ATS189, in the test with ATS95, in the test on C2A and in the test on CP185 was “inactive” throughout. The Potency entry with CP191, with CP192, with CP194 and with CP201 was “inactive” in each case.
For the compound `CCCCCCCCCCCCCCCCCC(=O)O`, the Potency result with AA1029, in the test on AS120, in the test with ATS189, in the test with ATS95, in the test with C2A and in the test with CP185 was “inactive” in each case. For the same compound, the Potency entry in the test on CP191, in the test with CP192, in the test with CP194 and in the test with CP201 was “inactive” each time.
For the compound `O=C(O)[C@H](O)[C@@H](O)[C@H](O)[C@H](O)CO`, the Potency result with AA1029, with AS120, with ATS189, with ATS95, with C2A and with CP185 was “inactive” each time. For the same compound, the Potency result with CP191, with CP192, with CP194 and in the test with CP201 was “inactive” each time.
As for `CCCCCCCCCCCC(=O)[O][Sn]([CH2]CCC)([CH2]CCC)[O]C(=O)CCCCCCCCCCC`, the Potency result in the test on AA1029, in the test on AS120, in the test on ATS189, with ATS95, in the test on C2A and in the test with CP185 was “inactive” each time. For the same compound, the Potency entry in the test on CP191, in the test with CP192, in the test on CP194 and in the test with CP201 was “inactive” in each case.
As to `CCCCCC[C@@H](O)C/C=C\CCCCCCCC(=O)O`, the Potency entry in the test with AA1029, with AS120, in the test with ATS189, in the test with ATS95, in the test on C2A and with CP185 was “inactive” throughout. The Potency result with CP191, with CP192, in the test on CP194 and with CP201 was “inactive” in each case.
As for `CCCCCCOc1ccccc1C(N)=O`, the Potency entry in the test on AA1029, with AS120, in the test on ATS189, with ATS95, in the test with C2A and with CP185 was “inactive” each time. For the same compound, the Potency entry in the test with CP191, with CP192, in the test on CP194 and with CP201 was “inactive” in each case.
For the compound `Cc1ccc(C(=O)c2ccc(CC(=O)O)n2C)cc1`, the Potency entry with AA1029, with AS120, with ATS189, with ATS95, with C2A and with CP185 was “inactive” each time. In addition, the Potency result in the test with CP191, with CP192, with CP194 and in the test on CP201 was “inactive” in each case.
For the compound `C#C[C@]1(O)CC[C@H]2[C@@H]3CCc4cc(O)ccc4[C@H]3CC[C@@]21C`, the Potency entry with AA1029, in the test on AS120, in the test with ATS189, in the test on ATS95, with C2A and in the test on CP185 was “inactive” each time. Further, the Potency entry in the test on CP191, in the test with CP192, with CP194 and in the test with CP201 was “inactive” throughout.
For the compound `c1ccc2sc(SSc3nc4ccccc4s3)nc2c1`, the Potency entry in the test with AA1029, with AS120, with ATS189, in the test on ATS95, in the test on C2A and with CP185 was “inactive” each time. In addition, the Potency entry with CP191, with CP192, in the test with CP194 and in the test with CP201 was “inactive” throughout.
Consider `Cc1ccccc1CNc1ncnc2c1ncn2C1OC(CO)C(O)C1O` (centres undefined), for which the Potency result in the test with AA1029, in the test with AS120, in the test with ATS189, in the test on ATS95, with C2A and in the test with CP185 was “inactive” each time. Also, the Potency result with CP191, with CP192, in the test with CP194 and in the test on CP201 was “inactive” throughout.
`O=C(OCc1ccccc1)c1ccccc1`: the Potency result in the test on AA1029, in the test with AS120, in the test with ATS189, with ATS95, in the test on C2A and in the test with CP185 was “inactive” throughout. Besides, the Potency result in the test with CP191, in the test on CP192, with CP194 and with CP201 was “inactive” each time.
As to `O=C(O)/C=C/C(O)c1ccc(Cl)cc1` (centres undefined), the Potency entry in the test with AA1029, in the test with AS120, in the test with ATS189, in the test on ATS95, with C2A and in the test on CP185 was “inactive” in each case. Further, the Potency result in the test with CP191, in the test with CP192, in the test on CP194 and in the test on CP201 was “inactive” in each case.
As to `C=CCCCCCCCCC(=O)O`, the Potency result in the test with AA1029, with AS120, in the test on ATS189, in the test with ATS95, with C2A and in the test with CP185 was “inactive” throughout. The Potency result in the test with CP191, in the test with CP192, in the test with CP194 and in the test with CP201 was “inactive” in each case.
`O=C1CN(/N=C/c2ccc(-c3ccc([N+](=O)[O-])cc3)o2)C(=O)N1`: the Potency entry in the test with AA1029, with AS120, in the test on ATS189, in the test on ATS95, with C2A and in the test on CP185 was “inactive” in each case. Further, the Potency result with CP192 and in the test on CP194 was “inactive” throughout. Also, the Potency in the test on CP191 was 7.08 µM (active).
Regarding `CCOC(=O)c1ccccc1O`, the Potency entry with AA1029, in the test on AS120, in the test on ATS189, in the test with ATS95, in the test with C2A and with CP185 was “inactive” in each case. Further, the Potency result in the test on CP191, with CP192, with CP194 and in the test on CP201 was “inactive” throughout.
For `O=C(Nc1ccc(C(=O)O)c(O)c1)c1ccccc1`, the Potency result in the test with AA1029, in the test on AS120, in the test on ATS189, with ATS95, in the test with C2A and with CP185 was “inactive” each time. For the same compound, the Potency entry with CP191, in the test with CP192, in the test on CP194 and with CP201 was “inactive” throughout.
Take `CCCCCCCCCCCCCCCC(=O)OC(C)C`: the Potency entry with AA1029, in the test with AS120, in the test on ATS189, in the test with ATS95, in the test with C2A and with CP185 was “inactive” throughout. Moreover, the Potency result with CP191, in the test on CP192, with CP194 and in the test with CP201 was “inactive” each time.
Take `Nc1ccc(C(=O)O)c(O)c1`: the Potency result in the test with AA1029, with AS120, in the test on ATS189, in the test on ATS95, with C2A and in the test on CP185 was “inactive” in each case. The Potency result in the test with CP191, in the test on CP192, in the test with CP194 and in the test on CP201 was “inactive” in each case.
Turning to `CCC1C(=O)OCC1Cc1cncn1C` (centres undefined), the Potency result in the test on AA1029, in the test on AS120, with ATS189, in the test on ATS95, in the test with C2A and in the test on CP185 was “inactive” in each case. Besides, the Potency result in the test on CP191, with CP192, in the test with CP194 and in the test with CP201 was “inactive” throughout.
On to `O=C(O)[C@H](CC(=O)N1C[C@H]2CCCC[C@H]2C1)Cc1ccccc1`, for which the Potency result with AA1029, in the test on AS120, in the test with ATS189, in the test on ATS95, with C2A and in the test on CP185 was “inactive” in each case. The Potency entry in the test with CP191, with CP192, with CP194 and in the test on CP201 was “inactive” in each case.
For the compound `Cc1c(Nc2ncccc2C(=O)O)cccc1C(F)(F)F`, the Potency result in the test with AA1029, in the test on AS120, with ATS189, in the test on ATS95, in the test with C2A and in the test with CP185 was “inactive” throughout. Also, the Potency entry with CP191, in the test on CP192, in the test on CP194 and in the test on CP201 was “inactive” each time.
Regarding `O=C(O)COc1ccc(C(=O)c2cccs2)c(Cl)c1Cl`, the Potency result in the test with AA1029, in the test with AS120, in the test on ATS189, in the test with ATS95, in the test on C2A and in the test with CP185 was “inactive” each time. Also, the Potency entry in the test with CP191, in the test on CP192, with CP194 and in the test with CP201 was “inactive” each time.
Consider `CC(C(=O)O)c1ccc2c(c1)[nH]c1ccc(Cl)cc12` (centres undefined), for which the Potency result in the test with AA1029, with AS120, in the test with ATS189, in the test with ATS95, in the test on C2A and in the test with CP185 was “inactive” each time. Further, the Potency entry with CP191, with CP192, in the test with CP194 and in the test on CP201 was “inactive” in each case.
As for `CCCOC(=O)c1ccc(O)cc1`, the Potency entry in the test with AA1029, in the test on AS120, in the test with ATS189, in the test on ATS95, in the test on C2A and in the test with CP185 was “inactive” throughout. In addition, the Potency result in the test on CP191, in the test on CP192, in the test on CP194 and with CP201 was “inactive” in each case.
With `O=C(O)Cc1ccc(-c2ccccc2)cc1`, the Potency entry in the test with AA1029, in the test on AS120, in the test with ATS189, with ATS95, with C2A and in the test on CP185 was “inactive” each time. For the same compound, the Potency entry in the test with CP191, in the test on CP192, with CP194 and in the test on CP201 was “inactive” throughout.
